Assay results reported in PubChem BioAssay AID1159580 (chemical genetic matrix, 2015).
“And” between values parts separate entries of the source, which are not always exact repeats. Identical values can stand only once. Among all 5,500 compounds or so, about 2,000 (36%) were called active. Roughly 18% stayed inconclusive and do not appear here. Rule as the data show it: active = normalized growth mostly below about 0.91 (no sharp cut-off); inconclusive = no clear call, values can overlap the other calls; inactive = mostly above about 0.92. Some of the results follow.

Experiment: chemical genetic growth profiling, strain panel (AID 1159580);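 also: tested at 20 µM; growth read once vehicle control cultures reached saturation at 30 °C; 1 = growth at the plate median or of vehicle wells; lower values mean less growth of the strain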
Conditions: S. cerevisiae deletion strains, growth OD

Measured: normalized growth

CC1OC(O[C@H]2/C=C/C=C/C=C/C=C/C=C/C=C/C=C/[C@H](C)[C@@H](O)[C@@H](C)[C@H](C)OC(=O)CC(O)CC(O)CCC(O)C(O)CC(O)C[C@]3(O)C[C@H](O)C(C(=O)O)C(C2)O3)C(O)[C@H](N)C1O (stereo partly drawn)
active: locus YAL021C, strain ccr4, stronger effect = lower value 0.0628 | locus YAL026C, strain drs2, stronger effect = lower value 0.059 | locus YBR171W, strain sec66, stronger effect = lower value 0.0768 | locus YCR088W, strain abp1, stronger effect = lower value 0.0609 | locus YDL005C, strain med2, stronger effect = lower value 0.0884 | locus YDR001C, strain nth1, stronger effect = lower value 0.0792 | locus YDR069C, strain doa4, stronger effect = lower value 0.0722 | locus YDR137W, strain rgp1, stronger effect = lower value 0.252 | locus YDR159W, strain sac3, stronger effect = lower value 0.696 | locus YDR195W, strain ref2 0.132 | locus YDR334W, strain swr1, stronger effect = lower value 0.115 | locus YDR335W, strain msn5, stronger effect = lower value 0.508 | locus YDR392W, strain spt3, stronger effect = lower value 0.07 | locus YEL003W, strain gim4, stronger effect = lower value 0.0549 | locus YEL037C, strain rad23, stronger effect = lower value 0.193 | locus YEL061C, strain CIN8 (second series), stronger effect = lower value 0.064 | locus YER016W, strain bim1, stronger effect = lower value 0.819 | locus YER111C, strain swi4, stronger effect = lower value 0.0759 | locus YER155C, strain BEM2 (second series), stronger effect = lower value 0.778 | locus YFR010W, strain ubp6, stronger effect = lower value 0.065 | locus YGL086W, strain mad1, stronger effect = lower value 1.07 [resistant] | locus YGL227W, strain vid30, stronger effect = lower value 0.0641 | locus YGL240W, strain doc1, stronger effect = lower value 0.856 | locus YGL253W, strain hxk2, stronger effect = lower value 0.0796 | locus YHR013C, strain ard1, stronger effect = lower value 1.38 [resistant] | locus YHR079C, strain IRE1, stronger effect = lower value 0.111 | locus YHR142W, strain chs7, stronger effect = lower value 0.843 | locus YJL092W, strain hpr5, stronger effect = lower value 0.0636 | locus YJL115W, strain asf1, stronger effect = lower value 0.893 | locus YJL129C, strain trk1, stronger effect = lower value 0.0757 | locus YKR026C, strain gcn3, stronger effect = lower value 0.0616 | locus YLL001W, strain dnm1, stronger effect = lower value 0.0851 | locus YLL026W, stronger effect = lower value 0.0668 | locus YLL041C, strain sdh2, stronger effect = lower value 0.0791 | locus YLR027C, strain aat2, stronger effect = lower value 0.0727 | locus YLR113W, strain HOG1, stronger effect = lower value 0.125 | locus YLR221C, strain rsa3, stronger effect = lower value 0.342 | locus YLR342W, strain FKS1, stronger effect = lower value 0.807 | locus YLR357W, strain rsc2, stronger effect = lower value 0.123 | locus YLR370C, strain arc18, stronger effect = lower value 0.112 | locus YLR384C, strain iki3, stronger effect = lower value 0.754 | locus YML120C, strain ndi1, stronger effect = lower value 0.0569 | locus YMR058W, strain fet3, stronger effect = lower value 0.0612 | locus YMR125W, strain sto1, stronger effect = lower value 0.0674 | locus YMR129W, stronger effect = lower value 0.0583 | locus YMR205C, strain PFK2, stronger effect = lower value 0.105 | locus YMR231W, strain pep5, stronger effect = lower value 0.881 | locus YNL071W, strain lat1, stronger effect = lower value 0.252 | locus YNL248C, strain rpa49, stronger effect = lower value 0.0699 | locus YNL322C, strain KRE1 (second series), stronger effect = lower value 0.092 | locus YOR001W, strain rrp6, stronger effect = lower value 0.0632 | locus YOR080W, strain dia2, stronger effect = lower value 0.389 | locus YOR231W, strain MKK1, stronger effect = lower value 0.109 | locus YOR290C, strain snf2, stronger effect = lower value 0.0611 | locus YPL078C, strain atp4, stronger effect = lower value 0.157 | locus YPL106C, strain sse1, stronger effect = lower value 0.319 | locus YPL240C, strain hsp82, stronger effect = lower value 0.108 | locus YPL256C, strain CLN2, stronger effect = lower value 0.122
0.993 (inactive) and 0.102 (active): locus YJL095W, strain BCK1, stronger effect = lower value
inactive: locus YAL030W, strain snc1, stronger effect = lower value 0.995 | locus YBL061C, strain skt5, stronger effect = lower value 1 | locus YBR009C, strain hhf1, stronger effect = lower value 0.987 | locus YBR021W, strain FUR4, stronger effect = lower value 1.02 | locus YBR023C, strain chs3, stronger effect = lower value 0.957 | locus YBR229C, strain ROT2, stronger effect = lower value 0.996 | locus YBR231C, strain swc5, stronger effect = lower value 0.912 | locus YBR279W, strain paf1, stronger effect = lower value 0.984 | locus YCL011C, strain gbp2, stronger effect = lower value 1 | locus YCL016C, strain dcc1, stronger effect = lower value 0.996 | locus YCL029C, strain bik1, stronger effect = lower value 1.02 | locus YCL069W, strain vba3, stronger effect = lower value 0.977 | locus YDL035C, strain GPR1, stronger effect = lower value 1 | locus YDL040C, strain nat1, stronger effect = lower value 1.01 | locus YDL074C, strain BRE1, stronger effect = lower value 1.03 | locus YDL101C, strain DUN1, stronger effect = lower value 1 | locus YDL134C, strain PPH21, stronger effect = lower value 0.986 | locus YDL185W, strain tfp1, stronger effect = lower value 1.04 | locus YDL192W, strain arf1, stronger effect = lower value 1.01 | locus YDR101C, strain arx1, stronger effect = lower value 1.06 | locus YDR162C, strain NBP2, stronger effect = lower value 0.974 | locus YDR297W, strain sur2, stronger effect = lower value 0.981 | locus YDR318W, strain mcm21, stronger effect = lower value 0.999 | locus YDR388W, stronger effect = lower value 1.02 | locus YDR502C, strain sam2, stronger effect = lower value 1.01 | locus YEL061C, strain CIN8, stronger effect = lower value 1.01 | locus YER015W, strain faa2, stronger effect = lower value 1 | locus YER110C, stronger effect = lower value 1.01 | locus YER155C, strain BEM2, stronger effect = lower value 1 | locus YER167W, strain BCK2, stronger effect = lower value 1.01 | locus YGL078C, strain dbp3, stronger effect = lower value 1 | locus YGL167C, strain pmr1, stronger effect = lower value 1.05 | locus YGL173C, strain kem1, stronger effect = lower value 0.982 | locus YGL248W, strain PDE1, stronger effect = lower value 0.964 | locus YGR135W, strain pre9, stronger effect = lower value 0.997 | locus YGR229C, strain SMI1, stronger effect = lower value 0.904 | locus YGR252W, strain gcn5, stronger effect = lower value 0.952 | locus YHR027C, strain rpn1, stronger effect = lower value 0.991 | locus YHR079C, strain IRE1 (second series), stronger effect = lower value 1.01 | locus YHR094C, strain hxt1, stronger effect = lower value 1.01 | locus YHR129C, strain ARP1, stronger effect = lower value 1.01 | locus YHR200W, strain rpn10, stronger effect = lower value 1.02 | locus YIL066C, strain RNR3, stronger effect = lower value 0.996 | locus YIL073C, strain SPO22, stronger effect = lower value 1.11 | locus YIL125W, strain kgd1, stronger effect = lower value 1.01 | locus YIR030C, strain dcg1, stronger effect = lower value 1.01 | locus YJL095W, strain BCK1 (second series), stronger effect = lower value 1 | locus YJL134W, strain LCB3, stronger effect = lower value 1.01 | locus YJL154C, strain vps35, stronger effect = lower value 0.987 | locus YJL164C, strain tpk1, stronger effect = lower value 0.996 | locus YJL166W, strain qcr8, stronger effect = lower value 0.987 | locus YJL168C, strain set2, stronger effect = lower value 1.01 | locus YJL187C, strain SWE1 (second series), stronger effect = lower value 0.99 | locus YJR043C, strain POL32, stronger effect = lower value 0.95 | locus YJR066W, strain TOR1, stronger effect = lower value 1.01 | locus YJR075W, strain HOC1, stronger effect = lower value 1.03 | locus YKL009W, strain mrt4, stronger effect = lower value 0.963 | locus YKL068W, stronger effect = lower value 0.997 | locus YKL085W, strain MDH1 (second series), stronger effect = lower value 1 | locus YKL085W, strain MDH1, stronger effect = lower value 1 | locus YKL160W, strain elf1, stronger effect = lower value 0.975 | locus YKR001C, strain vps1, stronger effect = lower value 1.04 | locus YKR091W, strain srl3, stronger effect = lower value 1.01 | locus YLR039C, strain RIC1, stronger effect = lower value 1.07 | locus YLR058C, strain SHM2, stronger effect = lower value 0.984 | locus YLR102C, strain apc9, stronger effect = lower value 1.02 | locus YLR258W, strain gsy2, stronger effect = lower value 0.981 | locus YLR262C, strain YPT6 (second series), stronger effect = lower value 0.936 | locus YLR262C, strain YPT6, stronger effect = lower value 1.07 | locus YLR268W, strain sec22, stronger effect = lower value 1.06 | locus YLR320W, strain mms22, stronger effect = lower value 0.917 | locus YLR330W, strain CHS5, stronger effect = lower value 1.02 | locus YLR342W, strain FKS1 (second series), stronger effect = lower value 1.04 | locus YLR371W, strain rom2, stronger effect = lower value 1.03 | locus YLR418C, strain cdc73, stronger effect = lower value 0.973 | locus YML016C, strain PPZ1, stronger effect = lower value 0.986 | locus YML032C, strain rad52, stronger effect = lower value 0.996 | locus YML124C, strain tub3, stronger effect = lower value 1.01 | locus YMR078C, strain ctf18, stronger effect = lower value 1.02 | locus YMR223W, strain ubp8, stronger effect = lower value 0.992 | locus YMR263W, strain SAP30, stronger effect = lower value 1 | locus YMR307W, strain GAS1, stronger effect = lower value 0.768 | locus YNL067W, strain RPL9B, stronger effect = lower value 0.982 | locus YNL153C, strain GIM3, stronger effect = lower value 0.994 | locus YNL183C, strain NPR1, stronger effect = lower value 0.994 | locus YNL209W, strain ssb2, stronger effect = lower value 0.993 | locus YNL233W, strain BNI4, stronger effect = lower value 0.982 | locus YNL250W, strain rad50, stronger effect = lower value 1 | locus YNL271C, strain bni1, stronger effect = lower value 1.01 | locus YNL298W, strain CLA4, stronger effect = lower value 1.01 | locus YNL307C, strain MCK1, stronger effect = lower value 1.03 | locus YNR049C, strain mso1, stronger effect = lower value 0.991 | locus YNR052C, strain pop2, stronger effect = lower value 0.983 | locus YOL012C, strain htz1 0.984 | locus YOL147C, strain pex11, stronger effect = lower value 1.01 | locus YOR061W, strain CKA2, stronger effect = lower value 1.01 | locus YOR069W, strain VPS5, stronger effect = lower value 0.994 | locus YOR070C, strain gyp1, stronger effect = lower value 0.971 | locus YOR083W, strain WHI5, stronger effect = lower value 0.956 | locus YOR106W, strain vam3, stronger effect = lower value 0.983 | locus YOR136W, strain idh2, stronger effect = lower value 1.02 | locus YOR144C, strain elg1, stronger effect = lower value 1.01 | locus YOR184W, strain ser1, stronger effect = lower value 1 | locus YOR265W, strain rbl2, stronger effect = lower value 0.987 | locus YOR270C, strain vph1, stronger effect = lower value 0.792 | locus YOR316C, strain cot1, stronger effect = lower value 1.02 | locus YPL051W, strain arl3, stronger effect = lower value 1 | locus YPL241C, strain CIN2, stronger effect = lower value 1.01 | locus YPR119W, strain clb2, stronger effect = lower value 1.01 | locus YPR141C, strain kar3, stronger effect = lower value 1.01 | locus YPR163C, strain tif3, stronger effect = lower value 1.03 | locus YPR167C, strain met16, stronger effect = lower value 1.03 | strain wtn01, stronger effect = lower value 1.07
1.01 (inactive) and 0.099 (active): locus YHR030C, strain SLT2, stronger effect = lower value
